The values below come from PubChem BioAssay (NCATS).

Structures are written as SMILES. Results filed as inconclusive are left out. Unmarked numbers belong to inactive results. Activity calls are given as the source filed them. The call rests on the fitted dose curve; in most records, active means well fitted curve in the direction sought with a large enough effect; inconclusive means small, poorly fitted or top-dose-only effect, or another doubt; inactive means no such curve, though single readings can be large; an effect the other way counts as inactive or inconclusive.
Potency means the concentration at half of the fitted maximal effect.

A short description of one experiment: qHTS of pediatric cancer cell lines to identify multiple opportunities for drug repurposing: Primary screen for BT-12 cells (AID 1347101). Further: nearly all actives have a fitted effect of over 25% in size.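 On activity change, negative = cytotoxic: plate controls were DMSO for no effect and bortezomib positive control for full effect.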 Particulars: BT-12 viability, CellTiter-Glo luminescence, 48 h; series mostly up to 57.3 µM; activity change, negative = cytotoxic: at the top concentration. The method, boiled down: (§1)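 Cells (500-1,000/well) rested 5 h, then received compounds for 48 h; metabolically active cells were measured by CellTiter-Glo luminescence. Final concentrations spanned up to 46 µM (MIPE, 11-point) or 0.59 nM-46 µM (NPC, 8-point) in primary screens, 11-point in follow-ups.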
In general terms: qHTS replaces the single test concentration by a dilution series.
In the case of `N/C(=N\N=C\c1ccc(Cl)cc1)N/N=C/c1ccc(Cl)cc1`, the “activity change, negative = cytotoxic” value is -26%.

As to `O=C1OC2(c3ccccc31)c1cc(Br)c(O)c(Br)c1Oc1c2cc(Br)c(O)c1Br`, the “activity change, negative = cytotoxic” value is -5.17%.

On to `O=C(Oc1cccc2cccnc12)c1ccccc1`, for which the Potency was 6.17 µM (active).

As for `Oc1c(Cl)cc(Cl)c(Cl)c1Cc1c(O)c(Cl)cc(Cl)c1Cl`, the Potency is 13.8 µM (active).

Consider `COc1ccc(C(=O)c2ccccc2O)c(O)c1`, for which the “activity change, negative = cytotoxic” value was -4.94%.

As for `CCc1oc2ccccc2c1C(=O)c1cc(I)c(O)c(I)c1`, the “activity change, negative = cytotoxic” value was -9.61%.

For the compound `CCN(CC)CCNc1ccc(CO)c2sc3ccccc3c(=O)c12`, the Potency is 13.8 µM (active).

`CCCCCCCCCCCCCC[N+](C)(C)Cc1ccccc1`: the Potency was 6.92 µM (active).

Consider `O[C@@H](c1cc(C(F)(F)F)nc2c(C(F)(F)F)cccc12)[C@H]1CCCCN1`, for which the Potency was 15.5 µM (active).

As for `NC(N)=NN=C(/C=C/c1ccc([N+](=O)[O-])o1)/C=C/c1ccc([N+](=O)[O-])o1`, the Potency is 0.978 µM (active).

Regarding `Oc1ccc(Cl)cc1Cc1cc(Cl)ccc1O`, the Potency is 27.6 µM (active).

As to `C#C[C@]1(OC(C)=O)CC[C@H]2[C@@H]3CCC4=C/C(=N/O)CC[C@@H]4[C@H]3CC[C@@]21CC`, the “activity change, negative = cytotoxic” value was -0.955%.

`CCCCCN=C(N)N/N=C/c1c[nH]c2ccc(OC)cc12`: the Potency is 13.8 µM (active).

Turning to `CCc1ccc(C(=O)C(C)CN2CCCCC2)cc1` (stereo not given), the “activity change, negative = cytotoxic” value was -15%.

On to `CCCCc1cc2ccccc2c(OCCN(C)C)n1`, for which the “activity change, negative = cytotoxic” value was -18.6%.

With `O=C(Nc1ncc([N+](=O)[O-])s1)c1cccs1`, the Potency was 12.3 µM (active).

As for `C[C@H]1O[C@@H](O[C@H]2CC[C@@]3(C)[C@H](CC[C@@H]4[C@@H]3C[C@@H](O)[C@]3(C)[C@@H](C5=CC(=O)OC5)CC[C@]43O)C2)C[C@H](O)[C@@H]1O[C@H]1C[C@H](O)[C@H](O[C@H]2C[C@H](O)[C@H](O[C@@H]3O[C@H](CO)[C@@H](O)[C@H](O)[C@H]3O)[C@@H](C)O2)[C@@H](C)O1`, the Potency is 0.309 µM (active).

Another experiment in a line: qHTS of pediatric cancer cell lines to identify multiple opportunities for drug repurposing: Primary screen for Rh18 cells (AID 1347102). Further: nearly all actives have a fitted effect of over 65% in size. On activity change, negative = cytotoxic: on the % scale 0 is the no-effect control and ±100 the full control effect. Particulars: Rh18 rhabdomyosarcoma viability, CellTiter-Glo luminescence, 48 h; series mostly up to 46 µM; activity change, negative = cytotoxic: at the top concentration. The method, boiled down:
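Cells (500-1,000/well) in growth media were settled 5 h at 37 degrees C, then given compounds for 48 h. Viability was read as CellTiter-Glo luminescence. Primary runs used MIPE at 11 points (0.78 nM-46 µM) and NPC at 8 points (0.59 nM-46 µM); follow-ups used 11 points.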
`O=C(CCCN1CC=C(n2c(=O)[nH]c3ccccc32)CC1)c1ccc(F)cc1`: the “activity change, negative = cytotoxic” value was -18.1%.

With `N/C(=N\N=C\c1ccc(Cl)cc1)N/N=C/c1ccc(Cl)cc1`, the “activity change, negative = cytotoxic” value was 7.7%.

Turning to `O=C1OC2(c3ccccc31)c1cc(Br)c(O)c(Br)c1Oc1c2cc(Br)c(O)c1Br`, the “activity change, negative = cytotoxic” value was -23.2%.

As to `COc1ccc(C(=O)c2ccccc2O)c(O)c1`, the “activity change, negative = cytotoxic” value is -8.82%.

Take `Nc1nc(Cl)nc2c1ncn2[C@@H]1O[C@H](CO)[C@@H](O)[C@@H]1F`: the “activity change, negative = cytotoxic” value was -7.89%.

In the case of `CCc1oc2ccccc2c1C(=O)c1cc(I)c(O)c(I)c1`, the “activity change, negative = cytotoxic” value was -1.45%.

Turning to `CCOC(=O)[C@@](C)(N)Cc1ccc(O)c(O)c1`, the “activity change, negative = cytotoxic” value was -13.2%.

`CCCCCCCCCCCCCC[N+](C)(C)Cc1ccccc1`: the Potency is 5.96 µM (active).

In the case of `CCc1nn(CCCN2CCN(c3cccc(Cl)c3)CC2)c(=O)n1CCOc1ccccc1`, the “activity change, negative = cytotoxic” value is -16.7%.

With `CC[C@H](c1ccc(O)cc1)[C@@H](CC)c1ccc(O)cc1`, the “activity change, negative = cytotoxic” value was -8.7%.

`CC(C)=CCOc1ccc(/C=C/C(=O)c2ccc(OCC=C(C)C)cc2OCC(=O)O)cc1`: the “activity change, negative = cytotoxic” value was -23%.

For `NC(N)=NN=C(/C=C/c1ccc([N+](=O)[O-])o1)/C=C/c1ccc([N+](=O)[O-])o1`, the Potency was 1.19 µM (active).

Regarding `NC(=O)n1c(O)c(C(=O)c2cccs2)c2cc(Cl)ccc21`, the “activity change, negative = cytotoxic” value was 12.1%.

Consider `C#C[C@]1(OC(C)=O)CC[C@H]2[C@@H]3CCC4=C/C(=N/O)CC[C@@H]4[C@H]3CC[C@@]21CC`, for which the “activity change, negative = cytotoxic” value was -28.3%.

`CCCCCN=C(N)N/N=C/c1c[nH]c2ccc(OC)cc12`: the Potency was 9.44 µM (active).

Take `CCCCNc1ccc(C(=O)OCCOCCOCCOCCOCCOCCOCCOCCOCCOC)cc1`: the “activity change, negative = cytotoxic” value was -16.4%.

In the case of `COc1ccc(C(Cl)=C(c2ccc(OC)cc2)c2ccc(OC)cc2)cc1`, the “activity change, negative = cytotoxic” value is -11.8%.

`CCc1ccc(C(=O)C(C)CN2CCCCC2)cc1` (stereo not given): the “activity change, negative = cytotoxic” value is -10.6%.

For the compound `CCCCc1cc2ccccc2c(OCCN(C)C)n1`, the “activity change, negative = cytotoxic” value was -16.6%.

As for `CC1(COc2ccc(CC3SC(=O)NC3=O)cc2)CCCCC1` (stereo not given), the “activity change, negative = cytotoxic” value is 4.14%.

Consider `C[C@]12CCC(=O)C=C1C=C[C@@H]1[C@@H]2CC[C@@]2(C)[C@H]1CC[C@@]21CCC(=O)O1`, for which the “activity change, negative = cytotoxic” value is -18.6%.

A short description of the next experiment: qHTS of pediatric cancer cell lines to identify multiple opportunities for drug repurposing: Primary screen for OHS-50 cells (AID 1347103). Further: nearly all actives have a fitted effect of over 40% in size.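 On activity change, negative = cytotoxic: plate controls were DMSO neutral control for no effect and bortezomib positive control for full effect.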 To be noted: OHS-50 osteosarcoma viability, CellTiter-Glo luminescence, 48 h; series mostly up to 57.3 µM; activity change, negative = cytotoxic: at the top concentration. The method, boiled down: as §1
As to `Cc1ccc2c(Br)cc(Br)c(O)c2n1`, the Potency was 11 µM (active).

As to `O=C1OC2(c3ccccc31)c1cc(Br)c(O)c(Br)c1Oc1c2cc(Br)c(O)c1Br`, the “activity change, negative = cytotoxic” value is -9.32%.

As to `Nc1nc(Cl)nc2c1ncn2[C@@H]1O[C@H](CO)[C@@H](O)[C@@H]1F`, the Potency was 0.195 µM (active).

Turning to `CCN(CC)CCNc1ccc(CO)c2sc3ccccc3c(=O)c12`, the Potency is 24.6 µM (active).

Take `CCCCCCCCCCCCCC[N+](C)(C)Cc1ccccc1`: the Potency was 4.37 µM (active).

Take `CCc1nn(CCCN2CCN(c3cccc(Cl)c3)CC2)c(=O)n1CCOc1ccccc1`: the Potency was 24.6 µM (active).

For the compound `O[C@@H](c1cc(C(F)(F)F)nc2c(C(F)(F)F)cccc12)[C@H]1CCCCN1`, the Potency is 21.9 µM (active).

As for `CC[C@H](c1ccc(O)cc1)[C@@H](CC)c1ccc(O)cc1`, the Potency was 27.6 µM (active).

Regarding `CCCCCCCCNC(C)C(O)c1ccc(SC(C)C)cc1` (stereo not given), the Potency is 21.9 µM (active).

Turning to `CN1CCN(CCC(=O)N2c3ccccc3Sc3ccc(C(F)(F)F)cc32)CC1`, the Potency was 17.4 µM (active).

As for `Oc1ccc(Cl)cc1Cc1cc(Cl)ccc1O`, the Potency is 9.78 µM (active).

Turning to `CCc1ccc(C(=O)C(C)CN2CCCCC2)cc1` (stereo not given), the “activity change, negative = cytotoxic” value is -22.3%.

As for `CCCCc1cc2ccccc2c(OCCN(C)C)n1`, the Potency is 15.5 µM (active).

As to `CC1(COc2ccc(CC3SC(=O)NC3=O)cc2)CCCCC1` (stereo not given), the Potency was 5.5 µM (active).

Regarding `C#C[C@]1(O)CC[C@H]2[C@@H]3CCC4=Cc5oncc5C[C@]4(C)[C@H]3CC[C@@]21C`, the Potency was 24.6 µM (active).

Turning to `CNCCCCOc1ccccc1Cc1ccccc1`, the Potency is 17.4 µM (active).

As for `C[C@]12CCC(=O)C=C1C=C[C@@H]1[C@@H]2CC[C@@]2(C)[C@H]1CC[C@@]21CCC(=O)O1`, the Potency is 15.5 µM (active).
